Experiment in all cases: relative enzymatic activity vs untreated control (fraction); higher = less inhibition
Conditions in all cases: 100 µM; incubation time: 2 h at 37 C

For assay [1], the system named is DNA gyrase. As for the experimental part: (§1)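 In vitro enzymatic inhibition assays (ProFoldin kits) for 12 purified essential E. coli enzymes or complexes, each treated with 218 active antibacterial compounds at 100 µM for 2 h at 37°C. Read-outs were fluorescence or absorbance (phosphate detection, dye binding), converted to activity via standard curves and expressed relative to untreated DMSO controls.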

Assay [2] addresses DNA helicase (UniProt P0ACB1). The method, then:
as §1

The target in assay [3] is DNA ligase (UniProt B1XA82). As for the experimental part: as §1
Assay [4] concerns the target DNA polymerase (UniProt P10443). The method, then: as §1
For assay [5], the target named is DNA primase (UniProt P0ABS7). As for the experimental part: as §1
Assay [6] concerns the target GlmU (UniProt A7ZTU1). The method, then:
as §1

Assay [7] deals with Guanlyate kinase (UniProt Q0TBG1). As for the experimental part:
as §1

In assay [8] the target is MurA (UniProt Q3YX52). The method, then: as §1
The target of assay [9] is T1, MurD (UniProt P14900).
T1 sequence (whole entry): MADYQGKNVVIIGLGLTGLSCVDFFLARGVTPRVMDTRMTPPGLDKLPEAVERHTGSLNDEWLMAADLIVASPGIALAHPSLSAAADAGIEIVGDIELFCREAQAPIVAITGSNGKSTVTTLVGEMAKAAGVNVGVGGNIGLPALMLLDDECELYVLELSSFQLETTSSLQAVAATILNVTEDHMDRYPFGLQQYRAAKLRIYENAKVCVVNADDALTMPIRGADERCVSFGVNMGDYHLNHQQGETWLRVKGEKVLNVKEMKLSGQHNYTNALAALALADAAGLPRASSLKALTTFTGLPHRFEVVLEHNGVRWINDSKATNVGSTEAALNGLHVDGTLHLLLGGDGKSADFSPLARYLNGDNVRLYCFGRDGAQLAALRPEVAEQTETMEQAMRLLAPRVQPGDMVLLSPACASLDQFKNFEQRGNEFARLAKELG
As for the experimental part: as §1

Assay [10] concerns the target T2, MurF (UniProt P11880).
T2 sequence (whole entry): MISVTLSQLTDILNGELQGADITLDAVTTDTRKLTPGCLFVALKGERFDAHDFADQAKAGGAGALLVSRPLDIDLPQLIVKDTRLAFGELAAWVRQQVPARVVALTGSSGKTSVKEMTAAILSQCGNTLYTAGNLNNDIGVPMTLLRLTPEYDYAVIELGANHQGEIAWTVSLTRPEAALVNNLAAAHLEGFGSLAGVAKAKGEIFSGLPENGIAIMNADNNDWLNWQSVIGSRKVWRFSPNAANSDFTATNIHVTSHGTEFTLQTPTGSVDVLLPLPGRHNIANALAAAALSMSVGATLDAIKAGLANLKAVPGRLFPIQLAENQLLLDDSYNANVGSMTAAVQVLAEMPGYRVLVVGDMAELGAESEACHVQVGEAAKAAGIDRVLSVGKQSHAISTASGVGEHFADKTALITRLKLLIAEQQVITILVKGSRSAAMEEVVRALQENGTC
The method, then: as §1

In assay [11] the test system is RNA polymerase. The method, then:
as §1

± gives the standard deviation of the averaged measurements.

Sequence of DNA ligase (B1XA82 whole entry): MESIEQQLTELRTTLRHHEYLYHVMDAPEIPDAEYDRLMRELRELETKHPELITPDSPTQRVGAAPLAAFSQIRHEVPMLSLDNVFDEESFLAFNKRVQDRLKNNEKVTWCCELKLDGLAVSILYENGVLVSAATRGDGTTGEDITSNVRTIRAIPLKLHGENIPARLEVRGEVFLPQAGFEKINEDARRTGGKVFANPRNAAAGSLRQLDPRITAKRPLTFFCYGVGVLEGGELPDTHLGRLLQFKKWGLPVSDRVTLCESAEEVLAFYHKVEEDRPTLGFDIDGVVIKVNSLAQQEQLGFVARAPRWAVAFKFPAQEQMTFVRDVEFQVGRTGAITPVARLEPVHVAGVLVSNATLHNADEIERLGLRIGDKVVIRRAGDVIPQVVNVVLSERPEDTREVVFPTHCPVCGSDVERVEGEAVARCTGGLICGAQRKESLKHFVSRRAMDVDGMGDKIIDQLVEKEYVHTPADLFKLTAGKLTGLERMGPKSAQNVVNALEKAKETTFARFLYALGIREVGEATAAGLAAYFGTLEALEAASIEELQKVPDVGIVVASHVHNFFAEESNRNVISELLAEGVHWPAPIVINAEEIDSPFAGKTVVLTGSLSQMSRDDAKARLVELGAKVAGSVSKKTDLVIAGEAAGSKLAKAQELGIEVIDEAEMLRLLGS
Sequence of Guanlyate kinase (Q0TBG1 whole entry): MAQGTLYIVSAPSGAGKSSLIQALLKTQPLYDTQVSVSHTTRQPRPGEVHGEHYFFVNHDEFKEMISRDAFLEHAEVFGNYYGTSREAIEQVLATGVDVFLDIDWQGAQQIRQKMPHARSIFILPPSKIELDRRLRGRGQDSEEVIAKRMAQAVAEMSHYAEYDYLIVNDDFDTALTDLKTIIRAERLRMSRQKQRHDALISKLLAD
Sequence of GlmU (A7ZTU1 whole entry, looked up): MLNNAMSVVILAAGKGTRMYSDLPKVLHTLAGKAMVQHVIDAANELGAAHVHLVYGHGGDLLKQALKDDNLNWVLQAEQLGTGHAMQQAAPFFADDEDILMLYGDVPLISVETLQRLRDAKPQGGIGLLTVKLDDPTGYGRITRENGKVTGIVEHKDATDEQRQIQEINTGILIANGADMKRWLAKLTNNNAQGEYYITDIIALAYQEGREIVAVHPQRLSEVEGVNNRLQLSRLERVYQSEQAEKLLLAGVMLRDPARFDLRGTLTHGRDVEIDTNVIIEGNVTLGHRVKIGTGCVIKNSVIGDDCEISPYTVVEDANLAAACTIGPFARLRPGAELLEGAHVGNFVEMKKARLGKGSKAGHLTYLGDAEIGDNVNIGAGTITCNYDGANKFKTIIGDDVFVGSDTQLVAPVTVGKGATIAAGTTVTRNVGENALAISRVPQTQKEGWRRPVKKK
Sequence of DNA primase (P0ABS7 whole entry): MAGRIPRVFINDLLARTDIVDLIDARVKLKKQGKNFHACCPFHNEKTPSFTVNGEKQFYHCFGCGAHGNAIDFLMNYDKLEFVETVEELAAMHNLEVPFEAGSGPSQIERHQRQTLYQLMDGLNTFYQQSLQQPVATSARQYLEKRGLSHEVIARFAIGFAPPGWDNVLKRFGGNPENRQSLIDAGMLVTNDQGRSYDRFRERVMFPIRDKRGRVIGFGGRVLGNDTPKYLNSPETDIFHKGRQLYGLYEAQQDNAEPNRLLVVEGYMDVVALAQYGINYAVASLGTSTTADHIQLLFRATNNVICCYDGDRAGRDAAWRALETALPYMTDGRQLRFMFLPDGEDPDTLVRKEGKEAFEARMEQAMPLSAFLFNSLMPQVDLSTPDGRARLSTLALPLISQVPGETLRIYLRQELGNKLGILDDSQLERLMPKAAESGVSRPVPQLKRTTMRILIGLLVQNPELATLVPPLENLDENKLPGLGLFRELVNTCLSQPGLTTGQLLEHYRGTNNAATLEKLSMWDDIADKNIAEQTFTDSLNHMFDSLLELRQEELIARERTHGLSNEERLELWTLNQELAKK
Sequence of DNA helicase (P0ACB1 whole entry): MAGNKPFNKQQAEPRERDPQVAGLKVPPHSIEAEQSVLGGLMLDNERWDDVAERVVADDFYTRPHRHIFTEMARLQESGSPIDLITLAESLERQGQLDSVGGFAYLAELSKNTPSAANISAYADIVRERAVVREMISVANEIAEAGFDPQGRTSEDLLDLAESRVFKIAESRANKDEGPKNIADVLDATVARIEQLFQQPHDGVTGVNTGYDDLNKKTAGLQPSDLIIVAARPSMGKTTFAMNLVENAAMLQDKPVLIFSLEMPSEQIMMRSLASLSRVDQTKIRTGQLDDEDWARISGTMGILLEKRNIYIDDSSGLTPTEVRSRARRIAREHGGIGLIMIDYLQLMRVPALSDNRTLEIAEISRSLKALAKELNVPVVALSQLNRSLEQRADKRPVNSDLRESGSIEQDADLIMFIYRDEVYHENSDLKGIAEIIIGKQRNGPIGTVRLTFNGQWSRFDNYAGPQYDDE
Sequence of DNA polymerase (P10443 whole entry): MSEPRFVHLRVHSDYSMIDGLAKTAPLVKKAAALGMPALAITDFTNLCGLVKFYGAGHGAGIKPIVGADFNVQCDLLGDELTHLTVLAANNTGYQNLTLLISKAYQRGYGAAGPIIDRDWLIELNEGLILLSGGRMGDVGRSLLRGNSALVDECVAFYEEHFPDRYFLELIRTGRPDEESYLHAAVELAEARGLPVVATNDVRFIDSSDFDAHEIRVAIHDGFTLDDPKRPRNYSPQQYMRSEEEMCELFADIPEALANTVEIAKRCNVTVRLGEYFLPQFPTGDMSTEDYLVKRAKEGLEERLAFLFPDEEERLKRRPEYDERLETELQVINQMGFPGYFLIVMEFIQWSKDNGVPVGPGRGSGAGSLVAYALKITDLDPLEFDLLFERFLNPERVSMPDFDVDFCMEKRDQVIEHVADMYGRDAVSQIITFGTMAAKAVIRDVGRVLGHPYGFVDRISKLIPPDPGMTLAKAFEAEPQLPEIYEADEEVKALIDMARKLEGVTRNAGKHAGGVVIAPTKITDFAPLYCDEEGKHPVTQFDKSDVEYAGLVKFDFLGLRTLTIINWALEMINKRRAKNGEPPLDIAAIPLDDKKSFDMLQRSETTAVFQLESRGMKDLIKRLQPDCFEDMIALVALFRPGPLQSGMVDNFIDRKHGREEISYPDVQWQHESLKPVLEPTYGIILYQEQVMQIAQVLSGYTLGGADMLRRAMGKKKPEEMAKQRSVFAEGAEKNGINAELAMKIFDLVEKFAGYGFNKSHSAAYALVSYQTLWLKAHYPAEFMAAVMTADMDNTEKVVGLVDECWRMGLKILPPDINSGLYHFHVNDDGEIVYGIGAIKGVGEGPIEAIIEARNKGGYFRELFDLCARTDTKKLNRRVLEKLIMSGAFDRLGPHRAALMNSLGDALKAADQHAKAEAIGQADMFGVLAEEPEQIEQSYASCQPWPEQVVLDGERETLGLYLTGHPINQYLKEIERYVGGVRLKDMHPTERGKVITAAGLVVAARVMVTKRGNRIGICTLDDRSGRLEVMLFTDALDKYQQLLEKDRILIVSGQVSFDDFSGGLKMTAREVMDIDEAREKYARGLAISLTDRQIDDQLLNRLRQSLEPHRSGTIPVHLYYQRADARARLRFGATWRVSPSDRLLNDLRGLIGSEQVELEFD
Sequence of MurA (Q3YX52 whole entry): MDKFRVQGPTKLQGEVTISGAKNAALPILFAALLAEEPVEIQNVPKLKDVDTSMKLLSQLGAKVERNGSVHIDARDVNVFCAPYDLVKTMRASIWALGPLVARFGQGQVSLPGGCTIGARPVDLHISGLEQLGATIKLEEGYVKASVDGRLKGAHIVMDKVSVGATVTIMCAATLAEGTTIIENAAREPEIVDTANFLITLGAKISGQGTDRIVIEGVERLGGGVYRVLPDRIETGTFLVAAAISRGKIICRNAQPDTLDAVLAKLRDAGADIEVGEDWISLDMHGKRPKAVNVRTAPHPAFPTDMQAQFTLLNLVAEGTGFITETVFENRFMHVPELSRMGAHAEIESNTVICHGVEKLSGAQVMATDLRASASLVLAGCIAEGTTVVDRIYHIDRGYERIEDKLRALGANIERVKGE

On to `CO/N=C(\C(=O)N[C@@H]1C(=O)N2C(C(=O)O)=C(CSC(=O)c3ccco3)CS[C@H]12)c1csc(N)n1`, for which the relative enzymatic activity in assay [1] stood at 0.0013 ± 0.0018; in assay [2] it was 0.049 ± 0.0096; in assay [3], 0.817 ± 0.063; in [4], 0.312 ± 0.026; in assay [5], 0.533 ± 0.092; in assay [6], 0.492 ± 0.17. Also, the relative enzymatic activity in assay [7] amounted to 0.778 ± 0.12; in assay [8], 0.0403 ± 0.017; in [9], 0.125 ± 0.094; in [10] it was 0.82 ± 0.26; in [11] it was 0.602 ± 0.68.
With `CN(C)c1cc(CNCC(C)(C)C)c(O)c2c1C[C@H]1C[C@H]3[C@H](N(C)C)C(=O)[C@H](C(N)=O)C(=O)[C@@]3(O)C(=O)[C@@H]1C2=O`, the relative enzymatic activity in [1] was found to be 0.256 ± 0.0049; in assay [2] it was 0.355 ± 0.04; in assay [3], 0.862 ± 0.018; in assay [4], 1.09 ± 0.3; in assay [5], 0.671 ± 0.07; in assay [6], 0.9877 ± 0.0037. In addition, the relative enzymatic activity in assay [7] stood at 0.49613 ± 0.0003; in [8] it was 0.133 ± 0.025; in assay [9], 0.578 ± 0.38; in assay [10] it was 1.23 ± 0.068; in [11], 0.289 ± 0.1.
As to `NC(=O)[C@@H]1CC[C@@H]2CN1C(=O)N2OS(=O)(=O)O`, the relative enzymatic activity in assay [1] turned out to be 0.771 ± 0.26; in [2], 0.552 ± 0.18; in assay [3] it was 0.834 ± 0.21; in assay [4], 0.501 ± 0.71; in assay [5], 0.803 ± 0.037; in [6] it was 0.998 ± 0.01. Further, the relative enzymatic activity in assay [7] stood at 0.947 ± 0.072; in assay [8], 0.699 ± 0.17; in [9], 0.604 ± 0.42; in assay [10], 0.976 ± 0.22; in assay [11] it was 0.809 ± 0.13.
As to `COc1cc(Cc2cnc(N)nc2N)cc(OC)c1OC`, the relative enzymatic activity in [1] turned out to be 0.772 ± 0.45; in assay [2], 0.617 ± 0.18; in assay [3], 1.12 ± 0.24; in assay [4], 1.36 ± 0.46; in [5] it was 0.685 ± 0.15; in assay [6], 1.009 ± 0.0036. For the same compound, the relative enzymatic activity in [7] came out at 1.01 ± 0.05; in [8], 0.706 ± 0.023; in assay [9] it was 0.589 ± 0.4; in assay [10], 0.569 ± 0.81; in assay [11], 0.887 ± 0.074.
As for `O=C(NC(CO)C(O)c1ccc([N+](=O)[O-])cc1)C(Cl)Cl` (stereo not drawn), the relative enzymatic activity worked out at 1.08 ± 0.086 in assay [1]; 0.453 ± 0.012 in assay [2]; 0.947 ± 0.19 in [3]; 1.34 ± 0.4 in assay [4]; 0.725 ± 0.2 in [5]; 0.972 ± 0.052 in [6]. The relative enzymatic activity worked out at 1.04 ± 0.047 in assay [7]; 0.8 ± 0.18 in [8]; 0.548 ± 0.34 in [9]; 0.96 ± 0.2 in assay [10]; 0.86 ± 0.028 in assay [11].
With `CON=C(C(=O)NC1C(=O)N2C(C(=O)O)=C(CSC(=O)c3ccco3)CSC12)c1csc(N)n1.Cl` (stereo not drawn), the relative enzymatic activity in assay [1] was 0.933 ± 0.033; in assay [2], 0.388 ± 0.053; in assay [3], 1.07 ± 0.033; in [4] it was 0.476 ± 0.67; in assay [5], 0.657 ± 0.15; in [6] it was 0.844 ± 0.063. Moreover, the relative enzymatic activity stood at 0.949 ± 0.12 in assay [7]; 0.0647 ± 0.013 in assay [8]; 0.551 ± 0.37 in [9]; 0.95 ± 0.2 in [10]; 0.832 ± 0.051 in assay [11].
As to `O=C(O)c1cn(C2CC2)c2cc(N3CCNCC3)c(F)cc2c1=O`, the relative enzymatic activity in assay [1] was 0.0423 ± 0.06; in [2], 0.645 ± 0.22; in assay [4] it was 0.688 ± 0.4; in [5] it was 0.687 ± 0.18; in assay [6], 1.09 ± 0.16; in assay [7], 0.932 ± 0.065. The relative enzymatic activity was determined as 0.705 ± 0.28 in assay [8], 0.576 ± 0.41 in assay [9], 0.991 ± 0.21 in assay [10] and 0.771 ± 0.006 in assay [11].
For the compound `C=CC1=C(C(=O)O)N2C(=O)[C@@H](NC(=O)/C(=N\OCC(=O)O)c3csc(N)n3)[C@H]2SC1`, the relative enzymatic activity was 0.321 ± 0.084 in assay [1]; 0.432 ± 0.089 in assay [2]; 0.941 ± 0.17 in assay [3]; 1.06 ± 0.23 in assay [4]; 0.662 ± 0.021 in assay [5]; 1.046 ± 0.0058 in assay [6]. For the same compound, the relative enzymatic activity is 0.886 ± 0.1 in assay [7]; 0.0787 ± 0.0056 in assay [8]; 0.606 ± 0.41 in assay [9]; 0.954 ± 0.18 in [10]; 0.822 ± 0.32 in assay [11].
As for `NCC1OC(OC2C(N)CC(N)C(OC3OC(CO)C(O)C(N)C3O)C2O)C(N)C(O)C1O.O=S(=O)(O)O` (stereo not drawn), the relative enzymatic activity was found to be 0.685 ± 0.063 in assay [1]; 0.381 ± 0.53 in assay [2]; 0.834 ± 0.15 in [3]; 0.924 ± 0.43 in assay [4]; 0.539 ± 0.052 in [5]; 0.956 ± 0.069 in assay [6]. The relative enzymatic activity stood at 0.589 ± 0.046 in assay [7]; 0.257 ± 0.04 in assay [8]; 0.647 ± 0.44 in assay [9]; 0.958 ± 0.17 in assay [10]; 0.537 ± 0.016 in assay [11].

These data come from the supplement of paper PMC9446081.
